Screening results (PubChem)
Sampled rows, rich in hits. Any-hit rate of the full collection: about 3.5%.
FBW7 activator: FBW7 E3 ligase activators, primary screen, biochemical, AlphaScreen, human; F-box/WD repeat-containing protein 7 (Homo sapiens), Q969H0; AlphaScreen FBW7–phospho-cyclin E peptide binding, activator screen; normalized activity (activation), % at 26.1 µM; 650,000 compounds, 0.13% hits; AID 1259310, 2017; in the data active = normalized activity above about 1.9%;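 note: purified mutant Fbw7 with reduced substrate affinity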
TEAD-YAP block: TEAD-YAP interaction inhibition, primary screen, TEAD-YAP interaction inhibitor project, luminescence, HEK-TIYL cells; inhibition, % at 9.12 µM; 640,000 compounds, 1.4% hits; TEAD-Gal4/YAP UAS-luciferase luminescence; in the data active = inhibition above about 32%
MITF inh: MITF inhibitors, primary screen, biochemical, AlphaScreen, human | AlphaScreen MITF homodimerization, bead proximity signal | inhibition, % at 2.6 µM | 650,000 compounds, 0.91% hits; in the data active = inhibition above about 50%
GPR151 activ: activators of human GPR151, primary screen, cell-based, PathHunter beta-arrestin, luminescence. AID 1508602, 2020. PathHunter beta-arrestin GPR151 cells. 650,000 compounds, 1% hits. activation, % at 11.2 µM; in the data active = activation above about 4.9%
Target sequence (Q8TDV0 whole entry, looked up): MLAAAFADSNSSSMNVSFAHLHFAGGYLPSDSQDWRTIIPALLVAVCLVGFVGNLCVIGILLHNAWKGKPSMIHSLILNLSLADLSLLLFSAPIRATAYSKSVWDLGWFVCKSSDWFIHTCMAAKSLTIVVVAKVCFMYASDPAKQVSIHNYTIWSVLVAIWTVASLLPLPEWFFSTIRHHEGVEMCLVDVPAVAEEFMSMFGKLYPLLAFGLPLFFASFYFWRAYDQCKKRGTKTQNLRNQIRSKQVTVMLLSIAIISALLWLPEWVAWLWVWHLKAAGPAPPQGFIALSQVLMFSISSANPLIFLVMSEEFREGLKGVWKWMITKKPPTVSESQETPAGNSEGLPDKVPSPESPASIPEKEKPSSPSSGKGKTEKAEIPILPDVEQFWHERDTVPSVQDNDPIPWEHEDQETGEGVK
Large screens that a line does not name were inactive.

CC(C)N1CCC(=NNC(=O)C(O)c2ccccc2)CC1 (configuration not stated)	none
Cc1c(NC(=O)CSc2nnc3c4ccccc4n(CCc4ccccc4)c3n2)c(=O)n(-c2ccccc2)n1C	TEAD-YAP block 47
O=C1NC(c2ccccc2)(C(Cl)(Cl)Cl)N=C2SC=CN12 (configuration not stated)	none
Cc1ccc(OCC(=O)Nc2ccc(S(N)(=O)=O)cc2)c(Br)c1	none
O=C(CC(=O)Nc1cccc(C(F)(F)F)c1)N/N=C/c1cccc([N+](=O)[O-])c1	none
C[C@H]1NC(=O)[C@@H]2C[C@H](NC(=O)OCc3ccccc3)CN2C1=O	none
Cc1nc(NCc2ccccc2-c2ccco2)sc1-c1ccn(C2CCOC2)n1 (configuration not stated)	none
CCOc1ccc(Nc2nc(-c3ccc(OC)c(OC)c3)c(CC(=O)O)s2)cc1	TEAD-YAP block 34
CCn1c(C(=O)NC2CCCC2)cc2sc(Cl)cc21	none
c1ccc(-n2cnc3c(Nc4ccc5c(c4)OCO5)nc(Nc4ccncn4)nc32)cc1	none
COc1ccc(-n2nc(C(=O)NCC(=O)NCCN(C)CCc3ccccn3)c3ccccc3c2=O)cc1Cl	TEAD-YAP block 33
O=C(Nc1ccc(Cl)cn1)c1ccccc1[N+](=O)[O-]	TEAD-YAP block 43.0
O=C(CSc1nnc(-c2ccco2)c(-c2ccco2)n1)Nc1ccc(C(=O)O)cc1	MITF inh 73
COc1ccc(CC(=O)NCc2ccco2)cc1	none
CCN(c1ccccc1)S(=O)(=O)c1ccc(C(=O)Nc2ccc(C(C)=O)cc2)cc1	FBW7 activator 2.3
Cc1cc(C)c(C)c(OCCNC(C)(C)C)c1	none
Cc1ccc(Nc2nc(-c3c(C)nc4ncccn34)cs2)cc1	TEAD-YAP block 59.7
O=S(=O)(NC1CCCC1)c1cccc(-c2nnc(-c3ccccc3)o2)c1	TEAD-YAP block 32.6
Cc1nc(N)sc1N=Nc1cc(C(=O)O)cc(C(=O)O)c1	MITF inh 52
CCCCOc1ccccc1NC(=O)Cn1c(-c2nonc2N)nc2ccccc21	TEAD-YAP block 54
CCNc1cc(C)nc(NCCNC(=O)Nc2cc(Cl)ccc2OC)n1	TEAD-YAP block 32.6
Cc1ccc(C)n1-c1ccc(Br)cc1C(=O)O	MITF inh 82
N#CC1=C(N)Oc2cc3ccccc3cc2C1c1cccnc1 (configuration not stated)	TEAD-YAP block 48.3
CC1=NOC(=O)/C1=C/c1ccc(O)cc1O	MITF inh 52.9
c1ccc(Nc2ccnc(Nc3ccc(N4CCOCC4)cc3)n2)cc1	none
CCOc1ccc(C=Nc2ccc(C(=O)O)cc2)c(O)c1	none
Cc1sc2ncnc(NCC3COc4ccccc4O3)c2c1C (configuration not stated)	TEAD-YAP block 48
Cc1ccc2c(c1)-c1c(cnn1CC(=O)Nc1ccc3c(C)cc(=O)oc3c1)CO2	TEAD-YAP block 49
CC(C)NC1CCC(Nc2cc(Nc3ccccc3C(N)=O)c(C(F)(F)F)cn2)CC1 (configuration not stated)	TEAD-YAP block 94.2
COC(=O)C1=C(C(=O)OC)SC(=C2C(=S)C(C)(C)N(C)c3ccc(C)cc32)S1	MITF inh 51.9
Cc1ccc(O)c(NC(=O)c2ccc(N3C(=O)c4ccc([N+](=O)[O-])cc4C3=O)cc2)c1	TEAD-YAP block 55.0
C/C(=N\Nc1nc2ccccc2s1)c1ccc(O)cc1	none
CCc1nnc2n1N=C(c1ccc(OC)c(OC)c1)CS2	none
Cn1nccc1C(=O)n1cc([N+](=O)[O-])cn1	none
CC(=O)/C=C/n1c(=S)oc2ccccc21	TEAD-YAP block 57
Cc1ccc(C(=O)N/N=C/c2ccc([N+](=O)[O-])o2)cc1	TEAD-YAP block 39.9
CCc1ccc(NC(=O)CSc2nc3ccccc3c3nc(C)nn23)cc1	TEAD-YAP block 62
CCN1/C(=C/c2cccc[n+]2C)Sc2ccccc21	TEAD-YAP block 46
CCN1/C(=C/C=C/c2sc3c(C)cccc3[n+]2CC)Sc2c(C)cccc21	TEAD-YAP block 44
O=C1CSC(=S)N1c1ccc(F)cc1	none
CN(CCc1ccccn1)Cc1cccc2ccccc12	none
CC(c1ccccc1)C1CC(=O)N(c2ccc(Cl)cc2)C1=O (configuration not stated)	none
O=C(NCCO)c1cccc(N2CCCC2CO)n1 (configuration not stated)	none
CC/C(C)=N\NC(=O)c1cc(-c2ccccc2)nc2ccccc12	none
CCOC(=O)c1c(NC(=O)CSc2ccc([N+](=O)[O-])cn2)sc2c1CCCC2	none
COc1cc(C(=O)NN=C2CCN(Cc3ccccc3)CC2)cc(OC)c1OC	TEAD-YAP block 70
O=C(Nc1ccc(-n2cccn2)cc1)C1CCN(Cc2nc3c(s2)CCCC3)CC1	TEAD-YAP block 38
O=C(NCCCN1CCOCC1)c1ccc([N+](=O)[O-])o1	none
COc1ccc(C(c2ccc3cccnc3c2O)N2CCCC2)cc1 (configuration not stated)	TEAD-YAP block 84
COc1ccc2nc(N3CCC(NCC(C)C)CC3)nc(C)c2c1	none
N#Cc1sc(NC(=O)c2ccc(Br)cc2)nc1Cl	TEAD-YAP block 46.7
O=C1OC2(CCCCC2)OC(=O)C1=Cc1ccc(Br)o1	MITF inh 74
CCOC(=O)CSc1nc2c(cc1C#N)CCCCC2	none
COc1ccc(C(=O)N/N=C(\C)CC(=O)Nc2cccnc2)cc1OC	TEAD-YAP block 34
CC1=C(C(=O)Nc2ccc(F)cc2)C(c2ccsc2)C2=C(CC(C)(C)CC2=O)N1 (configuration not stated)	none
CCC(=O)/C=C1/Sc2ccc(OC)cc2N1CC	none
Fc1ccccc1C1C=C(c2ccc(Br)cc2)Nc2nc3ccccc3n21 (configuration not stated)	none
COc1cc(CNC(=O)c2c(C(F)(F)F)nc3c(OC)cccn23)cc(OC)c1OC	FBW7 activator 1.9
CC(=O)Nc1nc(-c2ccc3c(c2)CCN3C(=O)C2CC2)c(C)s1	TEAD-YAP block 75.1
CCOc1ccc(Nc2nc(N)c(C(=O)c3cccc(OC)c3)s2)cc1	TEAD-YAP block 61
COc1cc(Nc2cc(-c3cccc(N)c3)nc(N)n2)cc(OC)c1OC	none
CCC(=O)N1CCc2ccc(NC(=O)c3c(F)cccc3F)cc2C1	TEAD-YAP block 33
COc1cncc(-c2cncc(-c3ccccc3N(C)C)n2)c1	TEAD-YAP block 36
Cc1cc(O)c(C=O)c2c1C(=O)Oc1c(COC(=O)/C=C/C(=O)O)c(O)c(C(=O)O)c(C)c1O2	MITF inh 76
